Assay outcomes as filed in PubChem BioAssay.
Rows were chosen to be rich in hits. Some 2.9% of all compounds tested hit in one or more screens of this group.
HEK293 cAMP ctrl: parental HEK293 cAMP activation (counter-screen) | Potency, µM (doses to about 57.1 µM), usual class: activators | parental HEK293 CNG cAMP sensor, membrane potential fluorescence | AID 938 | 73,000 tested, 2.5% active; active = well fitted activation curve with a large enough effect; inconclusive = small, poorly fitted or top-dose-only effect; inactive = no such curve, though single readings can be large or run the other way; note: nearly all actives have a fitted effect of over 55% in size
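Counterscreen for endogenous-receptor signalling: CNG-channel HEK 293 cells report cAMP rise by membrane depolarization. After 60 min dye equilibration with 100 uM RO 20-1724, compounds incubated 30 min before bottom-read fluorescence at 590 nm.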
TSHR ag: activates the human thyroid stimulating hormone receptor; 73,000 tested, 0.48% active; Potency, µM (highest dose often 57.1 µM), hits mostly activators; HEK293-CNG-TSHR cells (CNG channel as cAMP sensor), membrane potential dye, cAMP; AID 926; active = well fitted activation curve with a large enough effect in the main read-out, with a control signal flat, not every such curve was filed as active; inconclusive = small, poorly fitted or top-dose-only effect, or a change in a side signal; inactive = no such curve, though single readings can be large or run the other way; reference of the percent scale not stated here;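 note: the control signal comes from parental cells without the receptor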
Target sequence (P16473 whole entry, looked up): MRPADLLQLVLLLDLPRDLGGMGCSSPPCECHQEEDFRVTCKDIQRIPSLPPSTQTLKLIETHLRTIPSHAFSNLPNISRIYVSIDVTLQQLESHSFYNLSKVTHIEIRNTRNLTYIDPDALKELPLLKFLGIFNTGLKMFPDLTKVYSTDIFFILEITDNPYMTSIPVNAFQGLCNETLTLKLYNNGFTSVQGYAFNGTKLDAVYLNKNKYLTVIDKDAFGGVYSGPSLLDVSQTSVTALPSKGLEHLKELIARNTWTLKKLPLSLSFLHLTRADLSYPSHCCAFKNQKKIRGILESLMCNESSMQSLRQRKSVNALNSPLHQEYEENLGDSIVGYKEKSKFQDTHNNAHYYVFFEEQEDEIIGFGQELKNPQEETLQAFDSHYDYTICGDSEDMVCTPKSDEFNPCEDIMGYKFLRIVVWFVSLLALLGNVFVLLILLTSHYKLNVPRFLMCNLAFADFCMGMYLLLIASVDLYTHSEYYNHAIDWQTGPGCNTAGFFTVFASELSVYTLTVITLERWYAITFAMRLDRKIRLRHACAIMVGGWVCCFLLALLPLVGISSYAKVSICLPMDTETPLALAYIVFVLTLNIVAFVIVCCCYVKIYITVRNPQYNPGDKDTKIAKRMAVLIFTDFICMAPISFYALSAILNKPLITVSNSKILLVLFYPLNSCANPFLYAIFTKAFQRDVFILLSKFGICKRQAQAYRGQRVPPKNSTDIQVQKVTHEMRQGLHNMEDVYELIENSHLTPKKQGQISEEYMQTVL
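cAMP rise detected as CNG-channel membrane depolarization by fluorescent dye (emission 590 nm), 30 min after compound, following 60 min dye loading containing 100 uM RO 20-1724 at room temperature. Cells: TSHR/CNG HEK 293, with parental CNG HEK 293 as control.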
Numbers stand for hits; [ ] = remark or other dose.

`COC(=O)CSc1nc(N2CCCCC2)c2c(c1C#N)CCCC2` gave HEK293 cAMP ctrl inactive.
O=C1c2cccc([N+](=O)[O-])c2C(=O)N1c1ncn[nH]1 was read as HEK293 cAMP ctrl inactive[11.4 µM] and TSHR ag inactive[11.4 µM].
For O=c1cnc2cncnc2n1Cc1ccccc1Cl the results were HEK293 cAMP ctrl inactive[0.457 µM] and TSHR ag 32µM.
`O=C(CSc1nnc(COc2ccc(Cl)cc2)n1Cc1ccco1)c1ccccc1F` gave HEK293 cAMP ctrl 25µM and TSHR ag inconclusive.
Screening O=c1cc(CSc2nnnn2-c2ccccc2)nc2nc[nH]n12 returned HEK293 cAMP ctrl inactive and TSHR ag inactive.
Screening Cc1ccccc1-c1nnc(-c2ccc(Br)cc2)o1 returned HEK293 cAMP ctrl 3.16µM and TSHR ag inconclusive.
Screening COc1ccc(CNc2ncncc2-c2ccccc2CN(C)C)c(OC)c1 returned HEK293 cAMP ctrl inactive and TSHR ag inactive.
For COc1ccc(C(=O)C(c2ccccc2)N2CCOCC2)cc1 (stereo unspecified) the results were HEK293 cAMP ctrl inactive and TSHR ag inactive.
For COc1ccccc1N1CCN(C(=O)CSc2nc(-c3ccccc3)cc(=O)[nH]2)CC1 the results were HEK293 cAMP ctrl inactive and TSHR ag inactive.
O=C1c2ccccc2C(O)(O)[C@@]1(O)[C@]1(O)C(=O)c2ccccc2C1(O)O was read as HEK293 cAMP ctrl inactive[11.4 µM] and TSHR ag inactive[11.4 µM].
Screening Cc1noc(C)c1-c1cc(NC2CCNCC2)ncn1 returned HEK293 cAMP ctrl inactive and TSHR ag inactive.
Screening CC1(CC(=O)O)O[C@H]2CCCCC[C@H]2O1 (stereo partly specified) (tested in a mixture with another compound) returned HEK293 cAMP ctrl inactive[11.4 µM] and TSHR ag inactive[11.4 µM].
Cc1cc2ccc(C)c(C)c2nc1SCC#N was read as HEK293 cAMP ctrl 20µM and TSHR ag inconclusive.
`CC(C)(C)n1nnnc1C(c1cccs1)N1CCCc2ccccc21` (stereo unspecified) gave HEK293 cAMP ctrl 15.8µM and TSHR ag inconclusive.
For CCOC(=O)CSc1nc2ccccc2c(=O)n1C1CCCC1 the results were HEK293 cAMP ctrl inactive and TSHR ag inactive.
CCCn1c(NC(=O)c2ccc(Cl)c(S(=O)(=O)N3CCCC3)c2)nc2ccccc21 was read as HEK293 cAMP ctrl 15.8µM and TSHR ag inconclusive.
Screening COc1ccc(C(=O)CSc2nnnn2Cc2ccccc2)cc1 returned HEK293 cAMP ctrl inactive and TSHR ag inactive.
Screening O=C(CSc1nc2scc(-c3ccco3)c2c(=O)n1-c1ccccc1)NCC1CCCO1 (stereo unspecified) returned HEK293 cAMP ctrl inactive and TSHR ag 32µM.
For O=S(=O)(Nc1ccccn1)c1ccc(C2CCCCC2)cc1 the results were HEK293 cAMP ctrl inactive and TSHR ag inactive.
Screening O=C(O)CNC(=O)c1ccccc1O returned HEK293 cAMP ctrl inactive[11.4 µM] and TSHR ag inactive[11.4 µM].
`N#C[C@@H](N=Nc1ccccc1C(=O)O)C(N)=O` gave HEK293 cAMP ctrl inactive[11.4 µM] and TSHR ag inactive[11.4 µM].
Screening O=C(c1ccc(Cc2nc3ccccc3[nH]2)cc1)N1CCOCC1 returned HEK293 cAMP ctrl inactive and TSHR ag inactive.
`CC1CCN(CCCNC(=O)c2coc3nc4ccccc4nc23)CC1` gave HEK293 cAMP ctrl inactive and TSHR ag inactive.
For CN1CCN(Cc2nc3cccc4c3c([n+]2[O-])-c2ccccc2-4)CC1 the results were HEK293 cAMP ctrl inactive[11.4 µM] and TSHR ag inactive[11.4 µM].
For CC[C@H](C)[C@@H]1O[C@]2(CC[C@@H]1C)C[C@H]1C[C@H](CC=C(C)[C@@H](O[C@H]3C[C@H](OC)[C@H](O[C@H]4C[C@H](OC)[C@H](O)[C@H](C)O4)[C@H](C)O3)[C@@H](C)C=CC=C3CO[C@@H]4[C@@H](O)C(C)=C[C@H](C(=O)O1)[C@@]34O)O2 the results were HEK293 cAMP ctrl inactive.
Screening N#CCCn1c(=O)c(-c2ccccc2)nc2cnc(Nc3ccccc3)nc21 returned HEK293 cAMP ctrl 10µM and TSHR ag inconclusive.
`COc1cccc(NC(=O)/C=C\c2ccc(Cl)cc2)c1` gave HEK293 cAMP ctrl 31.6µM and TSHR ag inconclusive.
CC1CCN(C(=O)CSc2nnc(-c3cc4ccccc4cc3O)n2Cc2ccco2)CC1 was read as HEK293 cAMP ctrl inactive and TSHR ag 25.1µM.
For Cc1ccccc1N(C(=O)Cn1nnc2ccccc21)C(C(=O)NCc1ccco1)c1ccncc1 (stereo unspecified) the results were HEK293 cAMP ctrl inactive and TSHR ag inactive.
O=C(NCc1nc2ccccc2[nH]1)c1ccc(Cl)c(S(=O)(=O)N2CCCC2)c1 was read as HEK293 cAMP ctrl inactive and TSHR ag inactive.
c1ccc(C2=NN[C@@H]3c4ccccc4-c4ccccc4N3C2)cc1 was read as HEK293 cAMP ctrl inactive[11.4 µM] and TSHR ag inactive[11.4 µM].
For O=C(CCn1cnc2ccccc2c1=O)Nc1nc2c(s1)CCCC2 the results were HEK293 cAMP ctrl inactive and TSHR ag inactive.
O=C(CSc1nnc(-c2ccc(Cl)cc2)n1Cc1ccco1)c1cccs1 was read as HEK293 cAMP ctrl 16µM and TSHR ag inconclusive.
Screening Cc1cc(N2CCCC2)ccc1/C=N/n1cnnc1 returned HEK293 cAMP ctrl inactive[11.4 µM] and TSHR ag inactive[11.4 µM].
Screening O=C(O)CCSCc1ccccc1 returned HEK293 cAMP ctrl inactive[11.4 µM] and TSHR ag inactive[11.4 µM].
Screening Cc1nc2ccccc2n1-c1ccccc1 returned HEK293 cAMP ctrl inactive and TSHR ag inactive.
For Fc1ccc(Nc2ncnc3ccc(-c4ccoc4)cc23)cc1 the results were HEK293 cAMP ctrl 13µM and TSHR ag inconclusive.
Screening Oc1ccc(Cc2cc(Cl)cc(Cl)c2O)cc1Cl returned HEK293 cAMP ctrl inactive[11.4 µM] and TSHR ag inactive[11.4 µM].
COC(=O)[C@@]1(Cc2ccc(F)cc2)[C@@H]2C(=CC(=O)[C@H]2CC(=O)C(=O)N(C)C)CN1C(=O)c1ccccc1 was read as HEK293 cAMP ctrl inactive and TSHR ag inactive.
`CCCCC#Cc1nc(N)c2ncn([C@@H]3O[C@@H](C(=O)NCC)[C@H](O)[C@@H]3O)c2n1` gave HEK293 cAMP ctrl 2µM and TSHR ag inconclusive.
For CCOC(=O)N/N=C1/C[C@@H](O)[C@@H](O)[C@@H]2[C@@H]3C(=O)N(C4CCCCC4)C(=O)[C@H]3CC[C@@H]12 the results were HEK293 cAMP ctrl inactive[11.4 µM] and TSHR ag inactive[11.4 µM].
For COC(=O)c1cn(NC(=O)C2CCCCC2)c(=O)c2ccccc12 the results were HEK293 cAMP ctrl 12.6µM and TSHR ag inconclusive.
CC[C@H]1C(=O)OC[C@@H]1Cc1cncn1C was read as HEK293 cAMP ctrl inactive and TSHR ag inactive.
For CCOC(=O)C1=C(C)Nc2nc(C)nn2C1c1ccc(OCC)c(OC)c1 (stereo unspecified) the results were HEK293 cAMP ctrl inactive and TSHR ag inactive.
For Cc1ccc2c(c1)c1ncnc(N3CCN(c4ccccc4)CC3)c1n2C the results were HEK293 cAMP ctrl 25µM and TSHR ag inconclusive.
For O=C(O)C(Cc1ccccc1)Cc1ccccc1 the results were HEK293 cAMP ctrl inactive[11.4 µM] and TSHR ag inactive[11.4 µM].
For CCC(Oc1ccccc1)C(=O)Nc1nnc(C)s1 (stereo unspecified) the results were HEK293 cAMP ctrl inactive and TSHR ag inactive.
`CCOC(=O)CC(=O)CSc1nc2c(sc(=S)n2-c2ccccc2)c(=O)[nH]1` gave HEK293 cAMP ctrl inactive and TSHR ag inactive.
For Cn1c(-c2c(N)n(C3CCCC3)c3nc4ccccc4nc23)nc2ccccc21 the results were HEK293 cAMP ctrl inactive and TSHR ag inactive.
